DT40 TDP1 no CPT = qHTS for Inhibitors of human tyrosyl-DNA phosphodiesterase 1 (TDP1): qHTS in cells in absence of CPT. DT40 Tdp1-/- hTDP1 cells, no CPT, ATP luminescence, 48 h. Potency, µM (doses to about 46.2 µM), most hits filed as inhibitors. actives 15% (n = 420,000); also: nearly all actives have a fitted effect of over 55% in size
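No-CPT arm: Tdp1-/-;hTDP1 DT40 cells (400/well) plus compounds, incubated ≥48 hr at 37 °C. Readout CellTiter-Glo luminescence.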
DT40 TDP1 CPT = DT40-hTDP1 cell growth loss with CPT. chicken DT40 Tdp1-/-;hTDP1 cells + 20 nM CPT, ATP luminescence, 48 h. Potency, µM (doses to about 46.2 µM), most hits filed as inhibitors. actives 12% (n = 420,000). AID 686979; also: nearly all actives have a fitted effect of over 55% in size
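Chicken DT40 Tdp1-/- cells stably complemented with human TDP1 were seeded at 400 cells/well in medium containing 20 nM camptothecin, exposed to pin-transferred compounds, and grown at 37 °C for at least 48 hr. Viability was read as ATP luminescence.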
12-LOX inh = blocks human arachidonate 12S-lipoxygenase; purified 12hLO, xylenol orange hydroperoxide absorbance; actives 1.1% (n = 580,000); AID 1671190; Potency, µM (doses to about 108 µM), usual class: inhibitors; P18054
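Purified human 12hLO (150 nM final) in 25 mM Hepes, 0.01% Triton X-100, pH 7.0 was preincubated 15 min at room temperature with compound. Then 40 uM arachidonic acid was added, 30 min. Hydroperoxide was read by Fe-XO absorbance ratio 573/405 nm.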
RORgamma inh = inhibitors of mouse ROR gamma transcriptional activity | P51450 | Drosophila S2 Gal4-RORgamma UAS-luciferase reporter, 20 h | Potency, µM (series often up to 53.6 µM), actives largely listed as inhibitors | actives 5.4% (n = 310,000) | AID 2551; also: nearly all actives have a fitted effect of over 60% in size
Target sequence (P51450 whole entry, looked up, the tested form may be a part): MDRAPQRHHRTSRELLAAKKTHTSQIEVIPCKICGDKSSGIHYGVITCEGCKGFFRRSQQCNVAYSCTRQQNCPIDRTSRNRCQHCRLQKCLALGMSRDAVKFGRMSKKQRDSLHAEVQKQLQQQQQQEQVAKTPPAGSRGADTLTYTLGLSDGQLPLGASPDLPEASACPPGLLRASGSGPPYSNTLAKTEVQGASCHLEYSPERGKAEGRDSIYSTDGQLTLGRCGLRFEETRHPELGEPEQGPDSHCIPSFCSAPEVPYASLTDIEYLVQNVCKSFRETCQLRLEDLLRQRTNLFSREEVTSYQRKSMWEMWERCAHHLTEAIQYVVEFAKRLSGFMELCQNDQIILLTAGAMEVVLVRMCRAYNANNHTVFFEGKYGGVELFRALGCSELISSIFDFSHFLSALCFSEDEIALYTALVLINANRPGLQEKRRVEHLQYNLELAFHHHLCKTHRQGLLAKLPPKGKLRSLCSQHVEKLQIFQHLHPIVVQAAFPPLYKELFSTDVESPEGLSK
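ROR gamma transcriptional activity was tracked as Gal4-UAS luciferase output in stably transfected Drosophila Schneider cells, with compound added 1 hr before 700 uM copper sulfate induction and a 20 hr ambient-temperature incubation.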
ELG1 DNA repair = ELG1-dependent DNA repair inhibition; AID 504467; actives 2.3% (n = 330,000); HEK293T ELG1-luciferase reporter, luminescence, 16 h; DNA damage induced by 5-fluorouridine; Potency, µM (top dose mostly 46.1 µM), hits mostly inhibitors; also: nearly all actives have a fitted effect of over 55% in size
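Overnight (16 hr) co-exposure of 2,000 cells/well to 5-fluorouridine and compound at 37 °C preceded detection. Luciferase was quantified via ONE-Glo luminescence; loss of signal denotes inhibition.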
VP16 counter = Gal4-VP16 reporter inhibition counter-screen. Drosophila S2 Gal4-VP16 UAS-luciferase, luminescence, 20 h. Potency, µM (titrated, usually from 53.6 µM), actives largely listed as inhibitors. actives 3.5% (n = 310,000);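 also: Gal4-VP16 expression switched on by copper sulfate through the metallothionein promoter; nearly all actives have a fitted effect of over 50% in size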
Hits are given with their value; – = inactive; ? = inconclusive; · = no result shown. Most compounds without a hit are left out; they make up all but 15% or so of the library. Calls follow the shape of the dose curve; as a rule, active = well fitted curve in the direction sought with a large enough effect; inconclusive = small, poorly fitted or top-dose-only effect, or another doubt; inactive = no such curve, though single readings can be large; an effect the other way counts as inactive or inconclusive.

SMILES	DT40 TDP1 no CPT	DT40 TDP1 CPT	12-LOX inh	RORgamma inh	ELG1 DNA repair	VP16 counter
Cc1c(-c2cccc(NC(=O)c3ccc(F)c(F)c3)c2)nc2ncccn12	13µM	?	–	·	·	·
CCCC(=O)NC(=S)Nc1ccc(S(=O)(=O)N2CCc3ccccc32)cc1	20.6µM	?	–	·	·	·
Cn1cc([C@@H](NC(=O)CCc2ccc3c(c2)OCO3)C2CC(O)C2)cn1 (some centres not stated)	·	·	–	·	·	·
CCS(=O)(=O)N1CCCN(Cc2ccncc2)C(c2ccccc2)CC(=O)NCC1 (configuration not stated)	·	·	–	·	·	·
CCC(C)Sc1ccc(-c2nc3ccc(C)cn3c2NCc2ccccc2)cc1 (configuration not stated)	16.4µM	23.1µM	–	·	?	·
CCc1ccc(C(=O)c2cncc(Br)c2)cc1	8.2µM	10µM	–	?	·	–
Nc1nc2c(ncn2C2CC(O)C(CO)O2)c(=O)[nH]1 (configuration not stated)	5.8µM	10µM	·	–	·	–
C=C(C)COc1ccc2c(=O)c(Oc3ccc(C(=O)OCC)cc3)coc2c1	·	·	–	·	·	·
COCC1CN(S(=O)(=O)c2ccc(F)c(C)c2)CC12CCNCC2 (configuration not stated)	·	·	–	·	·	·
CC1CCCC(C(=O)O)N1 (configuration not stated)	·	·	–	·	·	·
O=C(CSc1nnc(-c2ccc(Cl)cc2)n1CC1CCCO1)Nc1ccc2c(c1)OCCO2 (configuration not stated)	·	·	–	·	·	·
CCCCCn1nc(C(=O)Nc2nc(-c3ccc(OC)cc3)c(C)s2)c2ccccc2c1=O	·	·	–	·	·	·
CNC(=O)[C@@H]1C[C@@H](O)CN1C1CCN(C(=O)Cc2cccc(C)c2)CC1	·	·	–	·	·	·
O=C(Nc1ccc(F)cc1)c1nc[nH]c1C(=O)Nc1ccccc1[N+](=O)[O-]	1.3µM	?	–	?	?	–
O=C(NCc1ccc(/C=N\NC(=O)C(=O)Nc2ccccc2Br)o1)C(=O)Nc1ccccc1	?	–	–	11µM	–	?
O=C(Cc1cccc(NC(=O)C2CCCN(C(=O)C3CCCC3)C2)c1)Nc1ccc(C(=O)N2CCOCC2)cc1 (configuration not stated)	?	16.4µM	–	·	·	·
CCOC(=O)c1cc(-c2ccc(C)cc2)n(CCC(=O)NCCN(C)C)c1C	–	?	–	–	–	–
c1cn2c(NC3CCCCC3)c(-c3ccc(N4CCOCC4)cc3)nc2cn1	·	·	–	·	·	·
O=C(/C(=C/c1ccc(Cl)cc1)c1nc2ccccc2o1)c1ccccc1	·	·	–	·	·	·
Cc1ccc(C)c(S(=O)(=O)N2CCCCC2CCNC(=O)C(=O)NCc2ccccc2)c1 (configuration not stated)	18µM	23µM	–	·	?	·
CN(C)C(=O)c1ccc2c(c1[N+](=O)[O-])C(=O)c1ccccc1C2=O	5.8µM	2.9µM	–	2.2µM	?	3.5µM
c1ccc(-c2ccc3c(c2)c2c4n3CCN=C4CCC2)cc1	?	23µM	?	11µM	–	?
CCCCn1c(SCc2cccnc2)nc2c1c(=O)n(C)c(=O)n2C	16µM	13µM	–	?	–	–
O=S(=O)(c1ccccc1)N1CCCC(c2nc(CCOc3ccc(F)cc3)no2)C1 (configuration not stated)	·	·	–	·	·	·
Cc1noc(/C=C/c2nn(C)cc2Cl)c1[N+](=O)[O-]	12µM	21µM	–	?	?	?
NNc1nc(-c2ccccc2)c2ccccc2n1	–	–	–	7.9µM	–	?
O=S(=O)(NC(c1ccccc1)c1ccccc1)c1cccc2nsnc12	·	·	11.2µM	·	·	·
COc1ccccc1-c1oc2ccccc2c1C#CCCO	?	–	?	·	–	·

Screens as filed in PubChem BioAssay.
